# Sampled rows, rich in hits. Any-hit rate of the full collection: about 10%.
# p97 ATPase inh: inhibitors of human p97 ATPase, primary screen, biochemical; Transitional endoplasmic reticulum ATPase (Homo sapiens), P55072; recombinant p97 ATPase, Kinase-Glo ATP luminescence, 3 h; inhibition, % at 8 µM; 220,000 tested, 0.42% active; AID 1481, 2009; in the data active = inhibition above about 15%;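 also: 0% = DMSO vehicle and 100% = wells lacking enzyme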
# Target sequence (P55072 whole entry, looked up): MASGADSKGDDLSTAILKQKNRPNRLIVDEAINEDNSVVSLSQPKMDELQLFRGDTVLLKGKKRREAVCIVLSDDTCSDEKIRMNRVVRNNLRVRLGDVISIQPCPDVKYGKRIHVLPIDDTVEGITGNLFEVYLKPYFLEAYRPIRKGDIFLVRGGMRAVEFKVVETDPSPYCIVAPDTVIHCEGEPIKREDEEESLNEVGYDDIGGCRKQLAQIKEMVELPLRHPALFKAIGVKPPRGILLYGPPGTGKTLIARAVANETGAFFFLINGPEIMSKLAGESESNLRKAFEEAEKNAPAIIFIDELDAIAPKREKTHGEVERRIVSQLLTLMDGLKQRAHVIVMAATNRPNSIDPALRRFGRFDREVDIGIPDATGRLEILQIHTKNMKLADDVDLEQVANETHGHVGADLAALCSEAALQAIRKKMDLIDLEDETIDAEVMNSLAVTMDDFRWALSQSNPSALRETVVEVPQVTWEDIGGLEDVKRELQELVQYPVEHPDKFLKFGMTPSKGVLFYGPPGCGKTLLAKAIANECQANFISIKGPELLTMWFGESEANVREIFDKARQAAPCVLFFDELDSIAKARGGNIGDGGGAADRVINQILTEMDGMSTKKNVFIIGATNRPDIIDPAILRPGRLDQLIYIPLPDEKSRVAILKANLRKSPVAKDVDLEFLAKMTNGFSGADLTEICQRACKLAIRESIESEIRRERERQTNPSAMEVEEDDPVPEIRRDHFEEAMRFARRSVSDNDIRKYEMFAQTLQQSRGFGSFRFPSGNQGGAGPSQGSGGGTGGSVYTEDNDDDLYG
# HCT116 PTEN-null: growth suppression of PTEN-null HCT116, primary screen, cell-based, CellTiter-Glo | HCT116 PTEN-null viability, 60 h; stronger effect = lower value | viability, % at 10 µM | 140,000 tested, 1.2% active;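 active = viability at or below a set limit, 4 SD under the median of all tested compounds, cut at about 3.7% in these data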;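 also: PTEN knockout HCT116 line with beta catenin targeted HCT116 as companion control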
# L major viab: Leishmania major promastigote growth inhibition, primary screen | Leishmania major promastigotes, resazurin fluorescence viability | inhibition, % at 10 µM | 200,000 tested, 9% active; in the data active = inhibition above about 50%;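 also: promastigotes grown with compound for 44 hours at 28 °C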
# bCat KO growth: primary screen for growth suppressors in beta-catenin knockout HCT116 cells (colon tumor, human) | HCT116 beta-catenin knockout viability, CellTiter-Glo, 60 h; stronger effect = lower value | viability, % at 10 µM | 140,000 tested, 1.5% active | AID 818, 2007;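 active = viability at or under a set limit, the compound median less 4 SD, cut at about 6% in these data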;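 also: 0% = Hyamine 1622 control at 20 µM and 100% = untreated cell control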
# ROMK mod: ROMK potassium channel modulators, primary screen, cell-based, thallium flux, MLSMR library; ATP-sensitive inward rectifier potassium channel 1 (Homo sapiens), P48048; Tet-inducible ROMK, thallium flux fluorescence; actives lie on both sides; B-score at 10 µM; 130,000 tested, 2% active; AID 1918, 2009;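 active = signal ratio slope over the read window, or its plate-corrected B-score, at least 3 SD from the plate mean, either direction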;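 also: B-score of the F/F0 ratio slope over 7 to 12 s after thallium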
# INS promoter inh: inhibitors of insulin promoter-driven GFP, primary screen, imaging, TRM-6 cells (human fetal islet line), eGFP reporter, cell count | reporter expression induced with tamoxifen | AID 1273, 2008 | inhibition, % at 2 µM | 130,000 tested, 0.9% active;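 active = inhibition above the mean plus 3 SD, with well images judged a real hit on visual review, cut at about 60% in these data, passing the limit was not always enough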
# Starred values were filed as active, the others as inactive; · = no result given.
SMILES,p97 ATPase inh,HCT116 PTEN-null,L major viab,bCat KO growth,ROMK mod,INS promoter inh
Fc1cccc(Cc2noc(CN3CCC(c4ccncc4)CC3)n2)c1,-4.2,·,94.6*,·,-0.854,·
COc1ccc(C(=O)C2CCCN(Cc3ccc4nonc4c3)C2)cc1F (stereo unspecified),2.6,·,90.6*,·,-0.602,·
COc1ccc(Nc2ncnc3c2cnn3Cc2ccc(C)cc2)cc1,2.4,74.6,90.2*,85.4,-0.0579,3.2
CC(=O)c1cccc(CN2CCCC(CCC(=O)NCc3ccccc3F)C2)c1 (stereo unspecified),1.1,·,91.5*,·,0.284,·
N#Cc1ncc(-c2ccc3c(c2)OCCOCCOCCOCCO3)nc1C#N,-5.6,40.0,22.2,31.0,-0.63,-39.3
CCC(C)C(=O)Nn1c(C2CC2)nc2cc(OC)c(OC)cc2c1=O (stereo unspecified),2.2,·,-2.4,·,1.03,·
COCCNC(=S)N1CCCC(CO)C1 (stereo unspecified),6.6,·,-7.7,·,·,·
COc1cc([N+](=O)[O-])ccc1-c1ccc(/C=N/NC(=O)c2ccccc2O)o1,9.2,·,·,·,-0.764,·
C=CCNCCCCOc1ccc(OCc2ccccc2)cc1,-5.2,·,99.1*,·,-1.62,·
O=C(NCC(c1cccnc1)N1CCOCC1)c1cccc(Cl)c1 (stereo unspecified),3.4,102.4,32.2,98.8,·,-12.5
CCOC(=O)C1CCN(Cc2cnc(Oc3ccc(OC)cc3)s2)CC1,-1.7,102.3,93.2*,91.2,·,0.0
O=C(COC(=O)c1c2c(nc3ccccc13)CCCCC2)c1ccc(Cl)s1,5.1,63.5,61.6*,78.1,·,·
CCOc1ccc(-c2nnc(-c3ccccc3)n2-c2ccccc2)cc1,9.4,94.9,65.2*,92.4,·,-4.5
COc1ccc(NC(=O)C(Sc2nnc3ccccn23)c2ccccc2)cc1Cl (stereo unspecified),1.9,90.5,-3.0,95.9,·,2.0
CC(C)(C)n1nnnc1C(c1cccs1)N(Cc1cccnc1)Cc1ccco1 (stereo unspecified),-2.9,94.2,79.1*,86.7,·,-28.9
CC1(C)CC(=O)C2=C(C1)OC(N)=C(C#N)C2c1cn(-c2ccccc2)nc1-c1ccccc1 (stereo unspecified),-0.2,21.6,89.8*,21.1,·,-10.3
Cc1ccc(Nc2nnc(SCC(=O)NCCN3C(=O)CSC3=O)s2)cc1C,-13.7,78.8,-4.8,78.3,·,·
CC(NCc1cccc(S(=O)(=O)N(C)C)c1)c1ccc(F)cc1 (stereo unspecified),2.4,·,·,·,·,·
O=C(NN1C(=O)c2ccccc2NC1c1ccc([N+](=O)[O-])o1)c1ccccc1 (stereo unspecified),1.2,·,86.4*,·,0.0291,·
N=c1n(Cc2ccccc2)c2ccccc2n1CC(O)COc1ccc(Cl)cc1Cl (stereo unspecified),5.7,·,100.4*,·,-1.65,-14.3
COCCCNC(=O)COc1ccc(Br)cc1Cl,2.4,95.5,42.5,98.7,0.0893,-3.7
O=S1(=O)C=C(Sc2nnc(-c3ccccc3)o2)c2ccccc21,10.1,0.9*,17.2,1.2*,·,-270.4
O=C(NN1C(=O)c2ccccc2NC1c1ccc([N+](=O)[O-])o1)c1ccc([N+](=O)[O-])cc1 (stereo unspecified),1.0,·,94.6*,·,-0.29,-35.7
COC(=O)c1onc(-c2c(C)cc(C)cc2C)c1C(=O)OC,2.7,104.6,7.6,101.5,-0.377,·
Cc1c(Cl)cccc1NC(=O)Cc1ccc([N+](=O)[O-])cc1,5.8,·,4.9,·,-1.11,-33.3
SMILES,p97 ATPase inh,HCT116 PTEN-null,L major viab,bCat KO growth,ROMK mod,INS promoter inh
COc1ccc(Nc2ccc(OC)cc2)cc1,14.7*,·,·,·,·,·
COc1cc2[nH]c(=O)c(C(=O)NCCCN3CCCCC3)c(O)c2cc1OC,4.7,81.5,93.7*,84.5,·,44.8
CCn1c2ccccc2c2cc(NC(=O)Cc3ccc(S(=O)(=O)N4CCOCC4)s3)ccc21,5.8,56.9,81.2*,59.5,·,-2.6
CC(C)CSC1=NSC2=NC(=O)/C(=C\c3ccccc3)C(=N)N12,-6.5,·,0.9,·,1.84*,0.0
COc1ccc([N+](=O)[O-])cc1/C=N/Nc1nc(N2CCCCC2)nc(N2CCCCC2)n1,1.6,·,42.3,·,-0.122,-22.2
Cc1ccccc1NC(=O)c1ccc(CN2CCc3ccccc3C2)cc1,-1.8,68.7,44.7,67.2,·,0.0
O=C(CSc1nc2ccccc2c(=O)n1-c1ccccc1)c1c[nH]c2ccccc12,1.9,44.5,51.4*,52.7,0.924,-29.6
Cc1ccc(-c2nn(CC(=O)NN3CCOCC3)c(=O)c3ccccc23)cc1,-5.5,·,·,·,·,·
CCOc1cc(C)nc(NCc2ccccc2)n1,-0.7,58.1,64.7*,61.1,0.101,13.3
O=C(NC1CCCC1)c1cccc(NC(=O)c2ccco2)c1,3.7,85.8,85.8*,98.0,·,-230.8
C/C(=N\NC(=O)C1CC1(c1ccccc1)c1ccccc1)c1cccc([N+](=O)[O-])c1 (stereo unspecified),0.3,70.1,59.7*,82.5,-0.0942,18.4
Cc1cc(-c2nnc3n2N=C(c2ccccc2)CS3)n[nH]1,-0.7,·,·,·,·,·
N=c1c2c(-c3ccccc3)c(-c3ccccc3)n(Cc3ccco3)c2ncn1CCN1CCOCC1,3.0,1.6*,99.7*,1.2*,·,-9.7
O=C1/C(=C/c2cccc([N+](=O)[O-])c2)CSc2ccc(Cl)cc21,6.7,·,·,·,·,·
CCOC(=O)c1nc2cc3n(c(CC(C)C)c-2c1C)CC(C)=C3C,-0.4,88.0,64.1*,90.4,·,-130.8
Cc1ccc(C)c(NS(=O)(=O)c2cc(C(=O)N3CCc4ccccc4C3)ccc2Cl)c1,-1.0,79.4,98.3*,88.6,·,·
CCSC1=NC(C)(C)C=C(/C=C/c2ccc(Cl)cc2Cl)N1,-1.8,32.6,100.1*,33.3,-0.454,29.0
CC(Nc1ccc(Cl)cc1)c1cc(Cl)ccc1O (stereo unspecified),-3.6,92.2,29.1,77.9,-1.38,25.6
CCOC(=O)/C(C#N)=C/Nc1ccccc1OC(F)(F)F,7.1,·,·,·,-0.0696,·
O=C(O)CCc1ccc(-c2ccc(Cl)cc2)o1,-1.8,113.3,-1.4,108.5,0.0158,-40.0
OC(CSc1ccccc1Cl)CN1CCN(c2ccccc2F)CC1 (stereo unspecified),0.5,104.8,64.4*,93.5,·,-9.4
O=C(c1ccco1)c1coc2c1cc(O)c1ccccc12,5.9,·,-9.2,·,0.204,·
CCc1ccc(NC(=O)C2(c3ccccc3)CC2(Cl)Cl)cc1 (stereo unspecified),0.3,74.2,95.7*,81.1,·,-220.0
N#C/C(=C/c1ccc(Oc2ccc([N+](=O)[O-])cn2)cc1)C(=O)N1CCOCC1,3.1,100.6,65.5*,94.6,-3.2,23.7
CCOc1ccccc1NC(=O)C(OC(=O)c1cc(C)oc1C)c1ccccc1 (stereo unspecified),-0.9,69.0,85.4*,65.0,·,-6.5
CCOC(=O)c1cc2c(=O)n3cccc(C)c3nc2n(C)c1=N,0.6,18.6,97.7*,34.2,1.35,-40.6
